Key:
Experiment in all cases: PBM binding z-score (relative to random genomic background probes); higher = stronger binding; sequences stand for … in GC…GCGATTGACAGCGTAGAATGAAGG
[1] = tested on: RARb homodimer (NR concentration 270 nM)
How it was run: (§1)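 Custom Agilent 4×180K protein-binding microarrays carried double-stranded probes, each with a 34-nt variable region. These regions held direct-repeat seeds, single-nucleotide variants, half-site ablations and random human genomic background sequences. Ligand-free nuclear receptor dimers were incubated on the arrays for 1 h, antibodies against each partner (one per run) detected binding, and scanned fluorescence was regression-normalized. Binding z-scores take the random background probes as reference.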

[2] = tested on: RARg:RXRa (NR concentration 270 nM, RXRa partner concentration 90 nM)
How it was run: as §1

[3] = tested on: RARg homodimer (NR concentration 270 nM)
How it was run: as §1

[4] = tested on: RXRa DBDmut IVT, anti-RXR (DBD mutation: RXRa K156A/R161A, NR concentration 90 nM)
How it was run: as §1

[5] = tested on: RXRa homodimer (NR concentration 180 nM)
How it was run: as §1

[6] = tested on: THRa:RXRa (NR concentration 90 nM, RXRa partner concentration 90 nM)
How it was run: as §1

[7] = tested on: THRa homodimer (NR concentration 90 nM)
How it was run: as §1

[8] = tested on: VDR homodimer (NR concentration 270 nM)
How it was run: as §1

Sequence	PBM binding z-score [1]	PBM binding z-score [2]	PBM binding z-score [3]	PBM binding z-score [4]	PBM binding z-score [5]	PBM binding z-score [6]	PBM binding z-score [7]	PBM binding z-score [8]
TCGAGTCGGTTAGGGGCATTCAGAATGGCGTCGA	0.345	-0.19	-0.321	0.196	0.0404	1.38	-0.39	1.12
TCGAGTAGGTTATGGGCATTCAGAATGGCGTCGA	-0.0176	-0.0222	-0.106	-0.148	0.459	-0.261	-0.66	-0.437
ATATGTACGTTAGCTGGGGTCATTCAGACTAGGC	3.2	3.67	2.5	2.23	5.37	4.01	3.2	5.16
CCGACTGTGGCAAAGGTTACCATACTCAGTACGA	2	2.04	1.17	0.804	2.6	1.4	0.0506	0.185
TTACCAAGGTGAAGGACGTTGATCCCTCTGTAGA	0.644	0.43	0.524	-0.216	0.672	1.66	0.562	-0.106
CTCGAAAGGTCGTGCTCAGGTGAGTCTACCAAAC	2.6	5.27	3.98	2.42	4.89	4.01	0.948	1.03
GGAGCGAGGGCAAGTTGATAGCAGAGTTTGATGG	1.55	1.41	1.95	2.04	0.51	0.876	0.0322	1.48
